Our source for the Potency and outcome values is PubChem BioAssay (Tox21).

Results filed as inconclusive are left out. Unmarked numbers belong to inactive results. The source made the active and inactive calls. Unless noted, calls follow the shape of the dose curve; as a rule, active = well fitted curve in the direction sought with a large enough effect in the repeat runs; inconclusive = weak or mixed curves; inactive = no such curve, though single readings can be large; an effect the other way counts as inactive or inconclusive.

The nature of experiment [1]: qHTS assay to identify small molecule agonists of the RXR signaling pathway - cell viability counter screen (AID 1159529). Also: nearly all actives have a fitted effect of over 50% in size. Also: potency is read from the fitted curve at half-maximal effect. In a few lines: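 In this parallel viability measure, GeneBLAzer RXR-alpha HEK 293T cells (2% charcoal-stripped FBS) were given a 5 hr preincubation, treated with compounds 16 hr at 37 C, and read by CellTiter-Glo luminescence.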
In general terms: qHTS replaces the single test concentration by a dilution series.

A short description of experiment [2]: qHTS assay to identify small molecule antagonists of the retinoid acid receptor (RAR) signaling pathway - cell viability counter screen (AID 1159551). Also: nearly all actives have a fitted effect of over 35% in size. Also: potency is read from the fitted curve at half-maximal effect. In a few lines:
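Luminescent ATP quantitation (CellTiter-Glo) gave cell viability in C3RL4 cells exposed to test chemicals for 6 h at 37 C alongside 1 uM final retinol.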

A short description of experiment [3]: qHTS assay to identify small molecule antagonists of the retinoic acid receptor (RAR) signaling pathway (AID 1159552; also: nearly all actives have a fitted effect of over 50% in size; also: potency is read from the fitted curve at half-maximal effect). In a few lines: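 C3RL4 RARE-luc cells, overnight plating; retinol 1 uM final added right after compound; 6 hr 37 C; luciferase read at 30 min RT.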
A short description of experiment [4]: qHTS assay to identify small molecule antagonists of the estrogen related receptor (ERR) signaling pathway from Tox21 library - cell viability counter screen (AID 1224834). Also: nearly all actives have a fitted effect of over 30% in size. Also: potency is read from the fitted curve at half-maximal effect. In a few lines:
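Fluorescence from CellTiter-Fluor gives the viability read-out, taken 30 min after reagent addition. Before that, ERR cells seeded 6 h earlier were incubated with compounds for 17.5 h at 37 C.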

For experiment [5], the target named is Luciferin 4-monooxygenase (Photinus pyralis) (UniProt P08659). Put plainly: qHTS assay to identify small molecule inhibitors of firefly luciferase (AID 1224835). Also: nearly all actives have a fitted effect of over 25% in size. Also: potency is read from the fitted curve at half-maximal effect. The procedure, abridged: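 Inhibition of purified Photinus luciferase is measured by luminescence. Substrate levels (D-luciferin, ATP) sit at their KM values. Each compound is tested in a concentration series.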

Experiment [6] is described as follows: qHTS assay to identify small molecule agonists of the constitutive androstane receptor (CAR) signaling pathway - cell viability counter screen (AID 1224836). Also: nearly all actives have a fitted effect of over 45% in size. Also: potency is read from the fitted curve at half-maximal effect. In a few lines:
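Using CellTiter-Fluor, viability of HepG2 cells harbouring hCAR and CYP2B6-2.2kb was measured following 23 h incubation with a 15-concentration compound series plus PK11195 (0.75 uM final).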

Experiment [7] can be described thus: qHTS assay to identify small molecule antagonists of the constitutive androstane receptor (CAR) signaling pathway - cell viability counter screen (AID 1224837). Also: nearly all actives have a fitted effect of over 45% in size. Also: potency is read from the fitted curve at half-maximal effect. The procedure, abridged: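 HepG2-CYP2B6-hCAR cells, 2500/well, 4 hr pre-incubation; compound titration, 15 conc.; CITCO 50 nM final; 23 hr, 37 C/5% CO2; CellTiter-Fluor, fluorescence intensity.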
In experiment [8] the target is Nuclear receptor subfamily 1 group I member 3 (Homo sapiens) (UniProt Q14994). Put plainly: qHTS assay to identify small molecule antagonists of the constitutive androstane receptor (CAR) signaling pathway (AID 1224838).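 Also: HepG2 cells stably expressing hCAR with CYP2B6 luciferase reporter stimulated by CITCO; nearly all actives have a fitted effect of over 40% in size.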 Also: potency is read from the fitted curve at half-maximal effect. The procedure, abridged:
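HepG2-CYP2B6-hCAR cells; 4 h pre-incubation; cpd (15 conc) + CITCO 50 nM final; 24 h, 37 C/5% CO2; ONE-Glo, luminescence.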

The target is the same in experiment [9]. Put plainly: qHTS assay to identify small molecule agonists of the constitutive androstane receptor (CAR) signaling pathway (AID 1224839). Also: nearly all actives have a fitted effect of over 15% in size. Also: potency is read from the fitted curve at half-maximal effect. The procedure, abridged:
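Double-stable HepG2 cells (hCAR, CYP2B6-2.2kb) seeded 4 h before compound addition. Exposure 24 h with 0.75 uM PK11195 final. Luciferase detected by ONE-Glo.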

Experiment [10] in a line: qHTS assay to identify small molecule antagonists of the estrogen related receptor signaling pathway with the pleiotropic PPARgamma coactivator (PGC) from Tox21 10K library - cell viability counter screen (AID 1224840; active = well fitted cell-killing curve with a large enough effect in the repeat runs, not every such curve was filed as active; also: nearly all actives have a fitted effect of over 40% in size; also: potency is read from the fitted curve at half-maximal effect). In a few lines:
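PGC/ERR cells, 2,000/well; 6 h pre-incubation 37 C/5% CO2; cpd in DMSO via pin tool; 17.5 h 37 C; CellTiter-Fluor, 30 min; fluorescence.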

Experiment [11] has as its target Thyrotropin receptor (Homo sapiens) (UniProt P16473). The experiment is described as follows: qHTS assay to identify small molecule agonists of the thyroid stimulating hormone receptor (TSHR) signaling pathway (AID 1224843; calls by dose curve; also: nearly all actives have a fitted effect of over 45% in size; also: potency is read from the fitted curve at half-maximal effect). In a few lines: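 Screening of the Tox21 10K collection used HEK293 cells engineered with TSHR at 800 cells per well. After a 30-min room-temperature compound exposure, HTRF cAMP reagents were added and fluorescence recorded 1 h later.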

Experiment [12] can be described thus: qHTS assay to identify small molecule antagonists of the estrogen related receptor signaling pathway with the pleiotropic PPARgamma coactivator (PGC) from Tox21 10K library (AID 1224841; call rule not given here; also: actives are mostly falling curves and most rising ones were filed inactive; nearly all actives have a fitted effect of over 50% in size; also: potency is read from the fitted curve at half-maximal effect). The procedure, abridged: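 PGC/ERR cell line, 2,000 cells/well; 6 h pre-incubation 37 C/5% CO2; compounds (DMSO) pinned in; 18 h, 37 C; One-Glo, 30 min RT; luminescence.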

The nature of experiment [13]: qHTS assay to identify small molecule agonists of the estrogen related receptor signaling pathway with the pleiotropic PPARgamma coactivator (PGC) from Tox21 10K library (AID 1224842). Also: nearly all actives have a fitted effect of over 15% in size. In a few lines:
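Luminescence from One-Glo (30 min, room temperature) measured after PGC/ERR cells had 18 h at 37 C with pinned compound (23 nL in DMSO). Cells had been seeded at 2,000 per well and pre-incubated 6 h.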

Experiment [14] is described as follows: qHTS assay to identify small molecule agonists of the retinoic acid receptor (RAR) signaling pathway (AID 1159553). In a few lines: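 Luminescence from a RARE-driven luciferase reporter in C3RL4 cells served as the read-out, measured after 30 min with detection reagent at room temperature. Compounds in DMSO were applied for 6 hr at 37 C following overnight seeding.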

Experiment [15] can be described thus: qHTS assay to identify small molecule agonists of the estrogen related receptor (ERR) signaling pathway (AID 1224820). In a few lines: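 ERR reporter cell line (from NTP), 2,000 cells/well, incubated 6 h before compound addition, then 18 h at 37 C. Luminescence measured 30 min after One-Glo reagent at room temperature.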
Experiment [16] is described as follows: qHTS assay to identify small molecule agonists of the estrogen related receptor signaling pathway with the pleiotropic PPARgamma coactivator (PGC) (AID 1224823). The procedure, abridged: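 PGC/ERR reporter cells seeded 6 h, then exposed to compounds (23 nL in DMSO) for 18 h at 37 C. One-Glo luciferase luminescence read after 30 min at room temperature.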

Luciferin 4-monooxygenase (Photinus pyralis), sequence (P08659 whole entry, looked up): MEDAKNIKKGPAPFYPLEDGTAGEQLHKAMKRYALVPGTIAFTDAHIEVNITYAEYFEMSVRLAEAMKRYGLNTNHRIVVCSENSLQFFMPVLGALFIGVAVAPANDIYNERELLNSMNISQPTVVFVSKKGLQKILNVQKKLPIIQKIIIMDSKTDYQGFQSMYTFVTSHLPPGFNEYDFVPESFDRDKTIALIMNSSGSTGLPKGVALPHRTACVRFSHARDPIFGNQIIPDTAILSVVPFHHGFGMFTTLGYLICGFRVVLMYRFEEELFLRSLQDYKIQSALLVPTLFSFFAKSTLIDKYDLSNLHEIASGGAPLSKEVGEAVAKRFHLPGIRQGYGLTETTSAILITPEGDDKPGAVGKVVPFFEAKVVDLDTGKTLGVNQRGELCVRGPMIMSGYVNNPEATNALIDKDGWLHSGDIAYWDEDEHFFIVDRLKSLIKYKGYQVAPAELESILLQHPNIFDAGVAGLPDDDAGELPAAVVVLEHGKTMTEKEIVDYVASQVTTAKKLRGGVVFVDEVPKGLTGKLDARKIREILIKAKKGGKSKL
Nuclear receptor subfamily 1 group I member 3 (Homo sapiens), sequence (Q14994 whole entry, looked up): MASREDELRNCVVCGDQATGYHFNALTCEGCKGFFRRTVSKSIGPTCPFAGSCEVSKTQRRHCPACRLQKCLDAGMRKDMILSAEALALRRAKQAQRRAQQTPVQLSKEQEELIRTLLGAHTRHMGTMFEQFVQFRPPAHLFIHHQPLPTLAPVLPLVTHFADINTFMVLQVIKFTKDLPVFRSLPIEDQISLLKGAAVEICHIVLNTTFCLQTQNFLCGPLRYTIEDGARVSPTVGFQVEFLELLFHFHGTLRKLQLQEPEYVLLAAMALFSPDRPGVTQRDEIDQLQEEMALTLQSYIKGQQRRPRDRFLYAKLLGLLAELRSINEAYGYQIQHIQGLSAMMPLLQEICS
Thyrotropin receptor (Homo sapiens), sequence (P16473 whole entry, looked up): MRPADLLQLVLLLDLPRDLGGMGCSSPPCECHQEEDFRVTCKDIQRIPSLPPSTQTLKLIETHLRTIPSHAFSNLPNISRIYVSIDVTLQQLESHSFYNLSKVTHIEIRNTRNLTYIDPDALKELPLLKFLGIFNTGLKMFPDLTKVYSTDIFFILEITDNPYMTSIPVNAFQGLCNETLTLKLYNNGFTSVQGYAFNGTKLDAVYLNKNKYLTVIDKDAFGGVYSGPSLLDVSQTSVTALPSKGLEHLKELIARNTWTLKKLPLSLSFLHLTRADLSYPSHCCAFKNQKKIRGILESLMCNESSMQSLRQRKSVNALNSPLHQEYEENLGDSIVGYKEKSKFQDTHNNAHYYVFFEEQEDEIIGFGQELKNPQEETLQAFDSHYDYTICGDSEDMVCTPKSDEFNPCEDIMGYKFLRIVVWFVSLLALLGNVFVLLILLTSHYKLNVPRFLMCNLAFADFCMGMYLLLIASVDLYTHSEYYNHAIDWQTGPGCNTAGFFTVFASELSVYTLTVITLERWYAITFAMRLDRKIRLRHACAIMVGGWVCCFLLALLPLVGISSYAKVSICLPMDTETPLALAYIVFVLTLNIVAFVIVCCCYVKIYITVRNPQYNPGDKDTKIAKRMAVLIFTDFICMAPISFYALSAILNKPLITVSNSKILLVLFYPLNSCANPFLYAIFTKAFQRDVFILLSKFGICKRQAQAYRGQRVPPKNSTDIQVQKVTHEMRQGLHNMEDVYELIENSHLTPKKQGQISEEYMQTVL

`ClCc1ccccc1CCl`: the Potency result in experiment [1], in experiment [2], in experiment [3], in experiment [4], in experiment [5] and in experiment [6] was “inactive” in each case. Also, the Potency entry in experiment [7], in experiment [8], in experiment [9], in [10] and in experiment [11] was “inactive” in each case.
Consider `Cl/C=C\CCl`, for which the Potency result in [1], in experiment [2], in [3], in experiment [4], in experiment [5] and in experiment [6] was “inactive” each time. The Potency entry in [7], in [8], in experiment [9], in experiment [10], in experiment [12] and in experiment [13] was “inactive” each time. The Potency entry in [11] is “inactive”.
For `COP(N)(=S)OC`, the Potency entry in experiment [1], in [2], in experiment [3], in [4], in experiment [5] and in experiment [6] was “inactive” throughout. The Potency entry in experiment [7], in [8], in [9], in experiment [10], in [12] and in experiment [13] was “inactive” each time. Moreover, the Potency entry in [11] is “inactive”.
Regarding `N#C/C=C/C#N`, the Potency entry in experiment [1], in [2], in experiment [3], in experiment [14], in experiment [7] and in experiment [8] was “inactive” throughout. The Potency result in [10] and in experiment [11] was “inactive” in each case. In addition, the Potency in experiment [9] is 64 µM (active).
As to `COC12CC[C@@]3(C[C@@H]1C(C)(O)C(C)(C)C)[C@H]1Cc4ccc(O)c5c4[C@@]3(CCN1CC1CC1)[C@H]2O5` (stereo partly drawn), the Potency in experiment [1] is 21.7 µM (active); in experiment [2], 60.7 µM (active); in [3], 54.1 µM (active); in experiment [4], 27.1 µM (active); in [6], 43 µM (active); in experiment [7] it was 54.1 µM (active). Also, the Potency in experiment [8] is 48.2 µM (active); in [10] it was 43 µM (active); in [12] it was 60.7 µM (active). The Potency result in experiment [5], in [9] and in experiment [11] was “inactive” throughout.
Consider `[Cl][Sb]([Cl])[Cl]`, for which the Potency result in experiment [1], in experiment [2], in experiment [3], in [5], in [6] and in experiment [7] was “inactive” in each case. The Potency entry in experiment [8], in [9] and in experiment [11] was “inactive” in each case. Also, in [4], the Potency was 21.7 µM (active).
With `C[As+](C)(C)CC(=O)[O-]`, the Potency result in experiment [1], in experiment [2], in experiment [3], in [4], in experiment [5] and in experiment [6] was “inactive” in each case. Moreover, the Potency result in experiment [7], in experiment [8], in experiment [9], in experiment [10], in experiment [13] and in [11] was “inactive” throughout.
With `CC(=O)c1ccc(-c2ccccc2)cc1`, the Potency entry in experiment [1], in experiment [2], in experiment [3], in [4], in [6] and in [7] was “inactive” in each case. Besides, the Potency result in experiment [8], in [10] and in experiment [11] was “inactive” each time. In addition, the figures for the Potency in [5] and in [9] were 31.7 µM (active) and 48.6 µM (active), respectively.
For `CCCN(CCC)c1c([N+](=O)[O-])cc(S(N)(=O)=O)cc1[N+](=O)[O-]`, the Potency was 43.6 µM (active) in [1]; 58.1 µM (active) in [2]; 48.6 µM (active) in experiment [3]; 46.2 µM (active) in experiment [4]; 65.2 µM (active) in experiment [6]; 65.2 µM (active) in experiment [7]. The results for the Potency in experiment [9], in [12] and in experiment [11] were 16.4 µM (active), 65.2 µM (active) and 5.18 µM (active), respectively. Also, the compound was classed as inactive in experiment [15] and in experiment [16]. Further, the Potency entry in [5] was “inactive”.
